Assay outcomes (PubChem)
IL-1B inflam inh: inhibitors of inflammasome signaling (IL-1 beta secretion); THP-1 LPS/ATP IL-1B secretion, AlphaLISA, 16 h; stronger effect = lower value; activity change, % at 57.5 µM; 360,000 compounds, 4.7% hits; AID 743279; in the data active = activity change below about -50%; inconclusive = mostly about -30% to -49%
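Secreted IL-1B measured by AlphaLISA bead assay after 16 h compound exposure of THP-1 cells; compounds (final up to 57.5 uM) added 1 h before LPS (250 ng/mL) and ATP (1.25 mM) stimulation; lower signal means less secretion.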
DT40 TDP1 no CPT: qHTS for Inhibitors of human tyrosyl-DNA phosphodiesterase 1 (TDP1): qHTS in cells in absence of CPT; DT40 Tdp1-/- hTDP1 cells, no CPT, ATP luminescence, 48 h; 420,000 compounds, 15% hits; AID 686978, 2013; Potency, µM (top dose mostly 46.2 µM), usual class: inhibitors; note: nearly all actives have a fitted effect of over 55% in size
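Compound effects on proliferation are scored in DT40 Tdp1-/-;hTDP1 cells in the absence of CPT. ATP levels (CellTiter-Glo luminescence) are recorded after a ≥48 hr, 37 °C incubation.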
HT1080NT lethal: kills 2HG-producing HT-1080-NT fibrosarcoma cells | HT-1080-NT fibrosarcoma viability, CellTiter-Glo ATP luminescence, 48 h | AID 686970 | Potency, µM (doses to about 46.1 µM), actives largely listed as cytotoxic | 360,000 compounds, 1.6% hits;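 note: NT is the 2HG producing partner of a matched IDH1 knockdown line; nearly all actives have a fitted effect of over 55% in size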
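Compounds were tested in concentration-response format on HT-1080-NT cells for 48 hours at 37 degrees C. Cell viability came from CellTiter-Glo luminescence; curves were classified by r2, response magnitude and activity.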
DT40 TDP1 CPT: growth inhibition of DT40 Tdp1-/-;hTDP1 cells with camptothecin (screen for TDP1 inhibitors). chicken DT40 Tdp1-/-;hTDP1 cells + 20 nM CPT, ATP luminescence, 48 h. Potency, µM (top dose mostly 46.2 µM), actives largely listed as inhibitors. 420,000 compounds, 12% hits; note: nearly all actives have a fitted effect of over 55% in size
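Chicken DT40 Tdp1-/- cells stably complemented with human TDP1 were seeded at 400 cells/well in medium containing 20 nM camptothecin, exposed to pin-transferred compounds, and grown at 37 °C for at least 48 hr. Viability was read as ATP luminescence.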
HT1080 IDH1KD tx: toxicity to HT-1080 IDH1 knockdown cells (counter line); HT-1080 IDH1 knockdown viability, ATP luminescence, 48 h; Potency, µM (titrated, usually from 46.1 µM), hits mostly cytotoxic; 360,000 compounds, 2% hits; AID 686971
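IDH1KD HT-1080 cells, 750/well, RPMI + 5% FBS; compound pinned after 2 h settling; 48 h, 37 °C; CellTiter-Glo luminescence; % activity normalised to DMSO and no-cell wells; curves fitted, classed by r2 and efficacy.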
ALOX12 inh: blocks human arachidonate 12S-lipoxygenase. P18054. purified 12hLO, xylenol orange hydroperoxide absorbance. Potency, µM (doses to about 108 µM), actives largely listed as inhibitors. 580,000 compounds, 1.1% hits
Target sequence (P18054 whole entry, looked up): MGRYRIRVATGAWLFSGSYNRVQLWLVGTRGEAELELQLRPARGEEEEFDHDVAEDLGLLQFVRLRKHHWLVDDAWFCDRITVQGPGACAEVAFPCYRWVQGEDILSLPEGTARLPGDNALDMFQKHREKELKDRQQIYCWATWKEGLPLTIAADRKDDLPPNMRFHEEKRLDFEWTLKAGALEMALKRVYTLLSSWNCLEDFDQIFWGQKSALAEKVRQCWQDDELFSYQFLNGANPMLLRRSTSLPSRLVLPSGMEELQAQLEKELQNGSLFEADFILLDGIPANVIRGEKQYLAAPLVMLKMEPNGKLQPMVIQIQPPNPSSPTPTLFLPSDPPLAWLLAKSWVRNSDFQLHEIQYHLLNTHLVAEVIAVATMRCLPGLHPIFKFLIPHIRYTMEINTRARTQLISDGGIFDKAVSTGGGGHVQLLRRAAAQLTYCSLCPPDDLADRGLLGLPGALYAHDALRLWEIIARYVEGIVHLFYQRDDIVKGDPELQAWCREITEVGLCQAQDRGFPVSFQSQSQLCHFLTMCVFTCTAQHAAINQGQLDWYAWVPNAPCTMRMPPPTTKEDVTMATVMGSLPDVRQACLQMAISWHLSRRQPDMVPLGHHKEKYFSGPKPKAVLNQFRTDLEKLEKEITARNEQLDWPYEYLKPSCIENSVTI
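Purified human 12hLO at 150 nM in 25 mM Hepes, 0.01% Triton X-100, pH 7.0, preincubated 15 min at room temperature with compound. Reaction started with 40 uM arachidonic acid, 30 min at room temperature. Hydroperoxide measured by Fe-xylenol orange, 573/405 nm absorbance ratio.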
Hits are given with their value; i = inactive; ? = inconclusive; nt = not tested or not shown; [ ] = another dose, or the depositor's remark. The full list was thinned out, with hits kept by preference. Unless noted, calls come from the whole dose curve; as a rule, active = well fitted curve in the direction sought with a large enough effect; inconclusive = small, poorly fitted or top-dose-only effect, or another doubt; inactive = no such curve, though single readings can be large; an effect the other way counts as inactive or inconclusive.

SMILES | IL-1B inflam inh | DT40 TDP1 no CPT | HT1080NT lethal | DT40 TDP1 CPT | HT1080 IDH1KD tx | ALOX12 inh
Cc1ccc(C(=O)NC2CCN(CCCC(=O)c3ccc(F)cc3)CC2)cc1 | i | i | i | i | i | i
COc1ccc(CN(C)C[C@@H]2OCCCC[C@H](C)Oc3ccc(NC(=O)Cc4ccccc4)cc3C(=O)N([C@@H](C)CO)C[C@@H]2C)cc1 | i | 23.1µM | i | i | i | i
c1ccc(-c2ccccc2OCCOCCN2CCc3ccccc3C2)cc1 | -75 | 12µM | ? | ? | ? | i
COc1ccccc1C(=O)Nc1ccccc1N1CCCCC1 | i | 18µM | i | ? | i | i
CC(C)CNc1nc(C(=O)Nc2ccccc2O)cs1 | nt | nt | nt | nt | nt | i
COc1cccc(CNC(=O)c2c(OC)cc(=O)n3c2CCN(C(=O)c2ccccc2Cl)CC3)c1 | nt | i | nt | i | nt | i
Oc1c(Br)cc(C=Nc2ccc3nc(-c4ccccc4)[nH]c3c2)c(O)c1Br | i | 15µM | i | 16µM | ? | i
COc1ccc(C/C(C)=N/NC(=S)Nc2ccccc2)cc1 | i | ? | i | ? | i | ?
COc1ccc(NC(=O)CSc2nc3ccc(OC)cc3[nH]2)cc1 | i | i | i | i | i | i
Cc1cc(N2CCN(Cc3ccccc3)CC2)n2nc(C)c(-c3ccccc3)c2n1 | i | 18µM | i | 15µM | i | i
CCOC(=O)/C(=N\Nc1ccc(C(C)=O)cc1)c1csc(Nc2ccccc2)n1 | i | 10.3µM | 16.4µM | ? | 16.4µM | i
Cc1occc1C(=O)N1CCN(c2ccc(Cl)c(Cl)c2)CC1 | i | 16µM | i | ? | i | ?
CCOC(=O)C1CCN(c2cc(C)nc3c(-c4ccccc4OC)c(C)nn23)CC1 | nt | 18.4µM | nt | 18.4µM | nt | i
Brc1cccc(CNCc2ccncc2)c1 | i | i | i | i | i | ?
CCOC(=O)C1=CCC(c2ccc(N(CC)CC)cc2)N(S(=O)(=O)c2ccc(C)cc2)C1c1ccc([N+](=O)[O-])cc1 (stereo not drawn) | i | 6.51µM | i | 7.31µM | i | i
CCc1ccc(NC(=O)CCn2cnc3c2c(=O)n(C)c(=O)n3C)cc1 | nt | nt | nt | nt | nt | i
Cc1cc(C)cc(NC(=O)C2C3C=CC4(O3)C2C(=O)N(CCCN(C)C)C4C(=O)NC2CCCC(C)C2C)c1 (stereo not drawn) | i | i | ? | i | i | i
COc1ccncc1-c1csc(C(O)c2ccccc2)n1 (stereo not drawn) | i | i | i | ? | i | i
CN(CCCNC(=O)c1ccc(/C=N/O)nc1)CCCN(C)Cc1ccccc1 | i | 23.1µM | i | ? | i | i
Cc1cc(=O)oc2c3c(cc(OCC(=O)NCc4ccncc4)c12)OC(C)(C)CC3 | i | 23µM | i | ? | i | i
C[C@]12c3[nH]c4ccc(Cl)cc4c3CCN1C(=O)[C@@H](CC(=O)NCCC1=CCCCC1)C[C@@H]2C(=O)N1CCOCC1 | i | 16µM | i | 12µM | i | i
Cc1ccc(S(=O)(=O)Nc2cccc(-c3cn4ccsc4n3)c2)cc1 | i | 20.6µM | ? | ? | ? | ?
COc1ccc(-c2cc(C(=O)NCC(C)C)c3c(C4CCNC4)noc3n2)cc1 (stereo not drawn) | nt | nt | nt | nt | nt | i[6.33 µM]
COc1cccc(C(=O)O/N=C(\N)c2ccccn2)c1OC | i | 7.31µM | i | ? | i | i
COc1ccc(C2CC(=O)c3c(C)nc(N4CCN(C=O)CC4)nc3C2)c(OC)c1 (stereo not drawn) | nt | nt | nt | nt | nt | i
Oc1ccc(C=NCC2(c3ccccc3)CCCC2)cc1 | nt | nt | nt | nt | nt | i
CC(=O)c1cc(CC(=O)N2CCc3c([nH]c4ccccc34)C2c2ccccn2)cs1 (stereo not drawn) | i | ? | i | ? | i | i
